PD-1 reverse act = activators reversing PD-1 mediated T-cell inhibition, primary screen, luminescence, primary human CD4 T cells, PD-L1 beads; CellTiter-Glo 96 h; activation, % (no concentration beside the values); 29,000 tested, under 10 active; call rule not given here;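 note: 0% = median vehicle wells and 100% = positive control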
Shh pathway inh = Hedgehog pathway signaling inhibitors, primary screen, luminescence, Shh-LIGHT2 cells, Gli-luciferase; Shh-LIGHT2 Gli-luciferase reporter, 30 h; inhibition, % (test concentration not listed); AID 2313, 2010; 2.1% of 22,000 active;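 active = mean inhibition across valid replicates above about 65%, limit read from the data; inconclusive = mean under the limit, yet half or more replicates past it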;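 note: pathway switched on by Shh-conditioned medium diluted 1 in 25 in low serum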
NOMO-1 viab = NOMO-1 AML cell viability reduction, primary screen, STK33 inhibitor project, CellTiter-Glo luminescence | NOMO-1 AML viability, 72 h | inhibition, % (test concentration not listed) | 7.5% of 37,000 active | AID 2330, 2010; in the data active = inhibition above about 80%; inconclusive = no clear call, values can overlap the other calls
* marks the source's active call; other numbers are inactive results; u = inconclusive; x = no result given. This is a sample that favours compounds with a hit; in the whole collection about 7.7% have one here.

SMILES	PD-1 reverse act	Shh pathway inh	NOMO-1 viab
Oc1cc(O)cc(/C=C/c2ccc(O)c(O)c2)c1	x	82*	113*
C[C@@H]1CN([C@@H](C)CO)C(=O)c2cccc(NC(=O)CCCCCC(=O)Nc3ccccc3N)c2O[C@@H]1CN(C)C(=O)Nc1ccc(C(F)(F)F)cc1	-1	x	118*
Cc1[nH]c2ccccc2c1Sc1ccccc1	-3	71*	141*
CC1CN(c2nc3ccccc3nc2SCC(=O)Nc2ccccc2)CC(C)O1 (configuration not stated)	-2	-36	88*
COc1ccc2c(c1)CCC(=O)C2	0	-63	3
[N-]=C=N[n+]1ccc2ccccc2c1C(=O)c1ccc(Cl)cc1	-5	-72	52
C[C@H](CO)N1C[C@H](C)[C@H](CN(C)Cc2ccc(C(F)(F)F)cc2)Oc2ccc(NC(=O)Cc3cn(C)c4ccccc34)cc2C1=O	-3	x	22
Cc1coc(C)c1C(=O)CC1(O)C(=O)N(CCCC#N)c2ccccc21 (configuration not stated)	1	x	32
Cc1ccc(S(=O)(=O)Nc2ccc3c(c2)C(=O)N([C@H](C)CO)C[C@H](C)[C@@H](CN(C)Cc2ccc(C(=O)Nc4ccccc4N)cc2)O3)cc1	-1	x	27
CC1(C)Cc2c(sc3nc(SCC(=O)c4ccccc4)nc(N)c23)CS1	x	x	27
COc1ccc(S(=O)(=O)Nc2ccc3c(c2)C(=O)N([C@H](C)CO)C[C@H](C)[C@@H](CN(C)Cc2ccc(Cl)c(Cl)c2)O3)cc1	0	-5	51
COC(=O)c1ccccc1NC(=O)c1ccc(Cl)c(S(=O)(=O)Nc2ccccc2C)c1	-2	x	35
O=C(OCCn1ncc2ccccc2c1=O)c1cccs1	-1	-51	34
COc1ccc(S(=O)(=O)Nc2ccc3c(c2)CC(=O)N([C@@H](C)CO)C[C@H](C)[C@H](CN(C)Cc2ccc(C(F)(F)F)cc2)O3)cc1	3	44	108*
C[C@@H]1CN([C@@H](C)CO)C(=O)c2cccc(NC(=O)Nc3ccc4c(c3)OCO4)c2O[C@H]1CN(C)Cc1ccc(Oc2ccccc2)cc1	0	-35	95*
COc1ccc(NC(=O)Nc2ccc3c(c2)CC(=O)N([C@H](C)CO)C[C@@H](C)[C@@H](CN(C)S(=O)(=O)c2ccc(Cl)cc2)O3)cc1	0	-18	4
COc1ccc(C)cc1Nc1nc(N)nc(-c2oc3ccccc3c2C)n1	x	x	26
C[C@@H]1CN([C@@H](C)CO)C(=O)c2cccc(NC(=O)Nc3cccc4ccccc34)c2O[C@H]1CN(C)S(=O)(=O)c1ccc(F)cc1	-1	-41	15
C=C(C)[C@H]1C[C@@]2(C)C(=CC1=O)CC[C@@H](O)[C@@H]2C	2	-3	24
Cc1ccc(C(=O)c2oc3ccccc3c2NC(=O)c2cc3ccccc3oc2=O)cc1F	-2	x	112*
O=S(=O)(c1ccc(Cl)cc1)N1CCc2ccccc21	-9	81*	120*
CCCNC(=O)Nc1ccc(N2CCC(C(F)(F)F)CC2)nc1	0	-3	-34
CC(=O)CCc1c(C)[nH]c2ccccc2c1=O	x	x	13
CCOC(=O)CSc1n[nH]c(CN2c3ccccc3Sc3ccccc32)n1	1	u	117*
C[C@@H]1CN([C@@H](C)CO)C(=O)c2cccc(NC(=O)CCCCCC(=O)Nc3ccccc3N)c2O[C@@H]1CN(C)S(=O)(=O)c1ccccc1	-4	x	104*
SMILES	PD-1 reverse act	Shh pathway inh	NOMO-1 viab
CC1(C)CC[C@]2(C(=O)O[C@@H]3O[C@H](CO)[C@@H](O)[C@H](O)[C@H]3O)CC[C@]3(C)C(=CCC4[C@@]5(C)CC[C@H](O[C@@H]6O[C@H](CO)[C@@H](O)[C@H](O)[C@H]6O)[C@@](C)(CO)C5CC[C@]43C)[C@@H]2C1 (some centres not stated)	-6	-40	31
Cc1cccc(NC(=O)c2ccccc2NC(=O)COc2ccccc2)c1C	0	x	35
CS(=O)(=O)N(CC(=O)Nc1cccc(C(F)(F)F)c1)c1cc(Cl)c(Cl)cc1Cl	-3	x	140*
COC(=O)c1ccccc1NC(=O)CNC(=O)c1ccc(C(C)(C)C)cc1	0	x	-1
CCOc1c(OC)cc(Cl)cc1C1NC(=O)NC(C)=C1C(=O)Nc1ccccc1C(=O)OC (configuration not stated)	-1	x	24
CCc1ccc(OCC(=O)Nc2ccccc2C(N)=O)c(Br)c1	-1	x	-4
COc1ccc(CN(C)C[C@H]2Oc3c(NC(=O)c4ccc(-c5nccs5)cc4)cccc3C(=O)N([C@H](C)CO)C[C@@H]2C)cc1	x	53	47
N#C/C(=C\c1ccc(Cl)cc1)c1ccccc1	0	-85	17
COc1ccc(S(=O)(=O)Nc2ccc3c(c2)CC(=O)N([C@H](C)CO)C[C@@H](C)[C@@H](CN(C)Cc2ccc(C(F)(F)F)cc2)O3)cc1	-4	14	119*
C[C@H](CO)N1C[C@H](C)[C@@H](CN(C)Cc2ccc(Cl)c(Cl)c2)Oc2c(NC(=O)C3CCOCC3)cccc2C1=O	0	-2	34
COc1ccc(-c2cc(-c3cccs3)nc(SC(C(=O)O)c3ccccc3)c2C#N)cc1 (configuration not stated)	-6	x	92*
COc1ccc(NC(=O)Nc2ccc3c(c2)CC(=O)N([C@@H](C)CO)C[C@H](C)[C@@H](CN(C)Cc2ccc(C(F)(F)F)cc2)O3)cc1	x	x	51
COc1cc(NC(=O)C(Sc2nc(C)cc(C)c2C#N)c2ccccc2)c(OC)cc1Cl (configuration not stated)	3	32	6
C[C@H](CO)N1C[C@H](C)[C@@H](CN(C)Cc2ccc(Cl)c(Cl)c2)Oc2ccc(NC(=O)Nc3ccc(F)cc3)cc2C1=O	-5	x	53
CCC(C)[C@H]1C(=O)O[C@H](C(C)C)C(=O)N(C)[C@@H](C(C)C)C(=O)O[C@H](C(C)C)C(=O)N(C)[C@@H](C(C)C)C(=O)O[C@H](CC(C)C)C(=O)N1C (some centres not stated)	-14	106*	119*
COC(=O)c1ccc(C=Nc2ccc3oc(-c4ccc(C)cc4)nc3c2)cc1	1	-123	-22
C[C@@H]1CN([C@H](C)CO)C(=O)Cc2cc(NC(=O)C3CC3)ccc2O[C@@H]1CN(C)Cc1ccc(C(=O)Nc2ccccc2N)cc1	-1	x	65
COc1ccc([N+](=O)[O-])cc1NC(=O)C(C)N(c1ccc(C)cc1)S(C)(=O)=O (configuration not stated)	0	x	112*
C[C@@H]1CN([C@H](C)CO)C(=O)c2cccc(NC(=O)Nc3ccc(F)cc3)c2O[C@@H]1CN(C)S(=O)(=O)c1ccc(F)cc1	0	17	28
COc1ccccc1NC(=O)CSc1nc2ccc([N+](=O)[O-])cc2[nH]1	x	x	5
